CYP2C19 activ – human CYP2C19 activators, primary screen, biochemical, luminescence. Cytochrome P450 2C19 (Homo sapiens), P33261. recombinant CYP2C19, luciferin-H EGE luminescence; hits give high values; 0 = fully inhibited enzyme, 1 = untreated enzyme. activation factor at 5 µM. 96,000 tested, under 10 active. AID 1025, 2008;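 active means activation factor of at least 2 at 5 µM in the primary screen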;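 further: 0 = wells with 2.5 mM tranylcypromine and 1 = vehicle-only wells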
CYP2C9 act – human CYP2C9 activators, primary screen, biochemical, luminescence; Cytochrome P450 2C9 (Homo sapiens), P11712; recombinant CYP2C9, luciferin-H conversion; hits give high values; factor 1 = untreated enzyme, 0 = blocked; activation factor at 5 µM; 96,000 compounds, 1.4% hits; AID 1024, 2008;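 active means activation factor of 2 or more for CYP2C9 at a 5 µM dose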;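 further: 0 = sulfaphenazole-blocked wells and 1 = vehicle-only wells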
Target sequence (P11712 whole entry, looked up): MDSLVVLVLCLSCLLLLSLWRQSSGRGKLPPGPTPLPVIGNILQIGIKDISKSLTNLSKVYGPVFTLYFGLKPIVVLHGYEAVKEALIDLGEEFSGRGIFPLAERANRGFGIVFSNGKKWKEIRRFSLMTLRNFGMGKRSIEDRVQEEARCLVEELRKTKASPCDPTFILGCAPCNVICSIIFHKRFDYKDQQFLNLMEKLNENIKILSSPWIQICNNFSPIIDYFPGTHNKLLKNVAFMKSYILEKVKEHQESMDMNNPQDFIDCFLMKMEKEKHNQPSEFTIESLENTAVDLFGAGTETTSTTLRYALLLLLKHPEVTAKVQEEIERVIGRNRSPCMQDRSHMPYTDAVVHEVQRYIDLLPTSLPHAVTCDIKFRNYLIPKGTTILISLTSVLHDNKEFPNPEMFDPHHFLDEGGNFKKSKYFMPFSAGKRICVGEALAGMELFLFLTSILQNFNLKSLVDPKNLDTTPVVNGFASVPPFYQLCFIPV
CYP2C9 inhib – blockers of cytochrome P450 2C9 activity – biochemical, luminescence, ADME assay, primary screen | P11712 | CYP2C9 Supersomes, luciferin-H conversion | inhibition, % at 5 µM | 96,000 compounds, 20% hits;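 active means blocking of liver enzyme CYP2C9 beyond about 50% at 5 µM, limit read from the data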
Cav3 T inh – Cav3.2 calcium influx blockers – cell-based, Fluo-4 calcium fluorescence, FDSS, MLSMR library, primary screen | Voltage-dependent T-type calcium channel subunit alpha-1H (Homo sapiens), O95180 | Cav3.2-expressing cells; hits give low values | B-score at 10 µM | 100,000 compounds, 4% hits;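 active means single-dose well whose peak fluorescence ratio is a statistical outlier from its plate by either plate-standardised score or position-corrected B-score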
CYP2C19 inhib – blockers of cytochrome P450 2C19 activity – biochemical, luminescence, ADME assay, primary screen; P33261; CYP2C19 Supersomes, luciferin-H EGE luminescence, 30 min; inhibition, % at 5 µM; 96,000 compounds, 21% hits; AID 778, 2007;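 active means CYP2C19 inhibition above a set limit at 5 µM in the primary screen, cut at about 50% in these data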;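 further: plate controls were negative control wells for no effect and 2.5 mM tranylcypromine positive control for full effect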
An asterisk follows results filed as active. The list is not random: actives were taken first. Their share in the collection is about 27%.

`O=C(CSc1cccc2cccnc12)NCc1ccco1` gave CYP2C19 activ 0.9, CYP2C9 act 1.5, CYP2C9 inhib -47 and CYP2C19 inhib 6.
`CCCNC(=O)c1ccccc1NC(=O)CN(c1ccccc1OCC)S(C)(=O)=O` gave CYP2C19 activ 0.8, CYP2C9 act 0.4, CYP2C9 inhib 58*, Cav3 T inh 1.3 and CYP2C19 inhib 17.
Cc1ccc(C)c(Oc2nnnn2-c2ccccc2)c1 was read as CYP2C19 activ 0.1, CYP2C9 act 0.6, CYP2C9 inhib 43, Cav3 T inh -2.4 and CYP2C19 inhib 93*.
`C/C(N)=C(/C#N)C(=O)CSc1n[nH]c(-c2ccccc2Br)n1` gave CYP2C19 activ 0, CYP2C9 act 0.8, CYP2C9 inhib 19, Cav3 T inh -0.022 and CYP2C19 inhib 97*.
`NCCCC[C@H]1CNC(=O)C(=O)N1CCc1cccc(F)c1` gave Cav3 T inh 0.17.
`CCc1cccc(OCCCCN(CC)CC)c1` gave CYP2C19 activ 0.9, CYP2C9 act 0.9, CYP2C9 inhib 6, Cav3 T inh 0.5 and CYP2C19 inhib 8.
CCN1C(=O)/C(=C/c2cccs2)N(C)C1=S was read as CYP2C19 activ 0.3, CYP2C9 act 0.5, CYP2C9 inhib 51*, Cav3 T inh -1.7 and CYP2C19 inhib 67*.
O=C(NC1CCCCC1)C1Cc2ccccc2CN1S(=O)(=O)c1ccc(F)cc1 (stereo not drawn) was read as Cav3 T inh -0.21.
Screening CCOC(=O)C1=C(C)NC(=O)NC1c1cccc(O)c1 (stereo not drawn) returned CYP2C19 activ 1, CYP2C9 act 0.9, CYP2C9 inhib 6, Cav3 T inh -0.022 and CYP2C19 inhib 3.
CCC(c1nnc(SCc2nc3ccccc3s2)n1Cc1ccccc1)N(C)C (stereo not drawn) was read as CYP2C19 activ 0.2, CYP2C9 act 0.3, CYP2C9 inhib 74*, Cav3 T inh -1.2 and CYP2C19 inhib 81*.
CCn1c2ccccc2c2nc3cc(OC)c(OC)cc3nc21 was read as CYP2C19 activ 0.8, CYP2C9 act 0.5, CYP2C9 inhib 46, Cav3 T inh -0.72 and CYP2C19 inhib 19.
CC(=O)Nc1ccc(S(=O)(=O)N2CCN(CCCOc3ccccc3Cl)CC2)cc1 was read as CYP2C19 activ 0.3, CYP2C9 act 0.5, CYP2C9 inhib 48, Cav3 T inh 2.5 and CYP2C19 inhib 68*.
CN1CC(=O)N(C)c2nc(Br)n(C)c2C1=O was read as CYP2C19 activ 1.1, CYP2C9 act 1.2, CYP2C9 inhib -19, Cav3 T inh -2.4 and CYP2C19 inhib -14.
`C=CCNc1nc(Nc2ccc(-c3nc4ccccc4o3)cc2)nc(N2CCOCC2)n1` gave CYP2C19 activ 0.5, CYP2C9 act 0.6, CYP2C9 inhib 42, Cav3 T inh -0.069 and CYP2C19 inhib 49.
CCCCc1ccc(N2C(=O)[C@@H]3C(CC(N)=O)NC4(C(=O)Nc5ccc(F)cc54)[C@@H]3C2=O)cc1 (stereo partly drawn) was read as CYP2C19 activ 1.1, CYP2C9 act 0.8, CYP2C9 inhib 25, Cav3 T inh 0.2 and CYP2C19 inhib -8.
Screening CCN1CCN(c2cc(=O)n(-c3cc(Cl)ccc3C)c(=O)[nH]2)CC1 returned CYP2C19 activ 0.8, CYP2C9 act 0.4, CYP2C9 inhib 60*, Cav3 T inh -0.22 and CYP2C19 inhib 20.
Screening C=C(C)CSc1nnc(-c2cccc(Cl)c2)n1N returned CYP2C19 activ 0.4, CYP2C9 act 1, CYP2C9 inhib -2, Cav3 T inh 0.76 and CYP2C19 inhib 58*.
For O=C(COc1ccc(Cl)cc1Cl)Nc1ccccn1 the results were CYP2C19 activ 0.3, CYP2C9 act 0.2, CYP2C9 inhib 78*, Cav3 T inh -0.92 and CYP2C19 inhib 70*.
CCc1ccc(NC(=O)CSc2nc3ccccc3c(=O)n2CCCC(=O)N2CCCC2)cc1 was read as CYP2C19 activ 0.6, CYP2C9 act 0.6, CYP2C9 inhib 38, Cav3 T inh -0.64 and CYP2C19 inhib 37.
Cc1ccc(C(=O)CSc2nnnn2C(C)C)c(C)c1 was read as CYP2C19 activ 0.2, CYP2C9 act 0.7, CYP2C9 inhib 34, Cav3 T inh -1.7 and CYP2C19 inhib 77*.
Screening O=C(Nc1cccc(C(F)(F)F)c1)c1cnc2n(c1=O)CCS2 returned CYP2C19 activ 1, CYP2C9 act 1.5, CYP2C9 inhib -53, Cav3 T inh -0.13 and CYP2C19 inhib -1.

Source: PubChem (several laboratories)
